# Measurements as given in PubChem BioAssay (NCATS).
# Values joined by “and” are separate entries in the source; they are usually repeats but may differ in a detail not shown here. Equal entries are not always repeated. A number with no mark means an inactive call. Inconclusive results are not listed. Where a call stands in place of a potency, no number is given. Active and inactive are the calls of the source. Unless noted, calls come from the whole dose curve; as a rule, active = well fitted curve in the direction sought with a large enough effect; inconclusive = small, poorly fitted or top-dose-only effect, or another doubt; inactive = no such curve, though single readings can be large; an effect the other way counts as inactive or inconclusive.
# Tests used:
# UISO = experiment: qHTS assay to identify novel small-molecules to repurpose for Merkel cell carcinoma treatment (AID 1296009); settings: MCC and control cell lines, CellTiter-Glo viability, 72 h; series mostly up to 46 µM; note: nearly all actives have a fitted effect of over 60% in size
# Procedure, shortened: (§1)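 After compound transfer in DMSO, plates were kept 72 hr at 37 degree celsius. Luminescent ATP signal from CellTiter-Glo served as viability measure, normalized against DMSO and no-cell controls.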
# WaGa = experiment: as above; settings: MCC and control cell lines, CellTiter-Glo viability, 72 h; series mostly up to 46 µM
# Procedure, shortened: as §1
# C33A = experiment: Primary qHTS to identify gynecologic anti-cancer compounds using libraries of approved drugs and bioactive compounds (AID 1345084); settings: Gynecologic cancer cell panel viability, ATPlite luminescence, 48 h; series mostly up to 57.5 µM; note: nearly all actives have a fitted effect of over 55% in size
# Procedure, shortened: (§2)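 Luminescence from the ATPlite ATP-monitoring reagent indicates viable cell number; lower signal means cytotoxicity. Cells received compound 16 h after seeding and were exposed for 48 h across five concentrations.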
# CAOV3 = experiment: as above; settings: Gynecologic cancer cell panel viability, ATPlite luminescence, 48 h; series mostly up to 57.5 µM
# Procedure, shortened: as §2
# CASKI = experiment: as above; settings: Gynecologic cancer cell panel viability, ATPlite luminescence, 48 h; series mostly up to 57.5 µM
# Procedure, shortened: as §2
# Es-2 = experiment: as above; settings: Gynecologic cancer cell panel viability, ATPlite luminescence, 48 h; series mostly up to 57.5 µM
# Procedure, shortened: as §2
# HeLa = experiment: as above; settings: Gynecologic cancer cell panel viability, ATPlite luminescence, 48 h; series mostly up to 57.5 µM
# Procedure, shortened: as §2
# Hek293T = experiment: as above; settings: Gynecologic cancer cell panel viability, ATPlite luminescence, 48 h, control line for the selectivity index; series mostly up to 57.5 µM
# Procedure, shortened: as §2
# JEG-3 = experiment: as above; settings: Gynecologic cancer cell panel viability, ATPlite luminescence, 48 h; series mostly up to 57.5 µM
# Procedure, shortened: as §2
# OV90 = experiment: as above; settings: Gynecologic cancer cell panel viability, ATPlite luminescence, 48 h; series mostly up to 57.5 µM
# Procedure, shortened: as §2
# PA-1 = experiment: as above; settings: Gynecologic cancer cell panel viability, ATPlite luminescence, 48 h; series mostly up to 57.5 µM
# Procedure, shortened: as §2
# Tov-21-G = experiment: as above; settings: Gynecologic cancer cell panel viability, ATPlite luminescence, 48 h; series mostly up to 57.5 µM
# Procedure, shortened: as §2
# Tov112D = experiment: as above; settings: Gynecologic cancer cell panel viability, ATPlite luminescence, 48 h; series mostly up to 57.5 µM
# Procedure, shortened: as §2
# SKOV3 = experiment: as above; settings: Gynecologic cancer cell panel viability, ATPlite luminescence, 48 h; series mostly up to 57.5 µM
# Procedure, shortened: as §2
# [1] = Drug repurposing screens with cells derived from glioblastoma tumor samples (AID 1345199); settings: GBM patient neurospheres viability, ATP luminescence, 48 h; for Potency: tumour line A; note: potency is the fitted concentration of half-maximal effect; for all read-outs here: nearly all actives have a fitted effect of over 40% in size
# Procedure, shortened: (§3)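 Four patient lines of CD133+ GBM neurospheres were screened at several concentrations; hits were retested in those lines plus three slower-growing GBM lines, using 48-hour treatment and ATP-based viability.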
# astro = experiment: as above; settings: viability, ATP luminescence, 48 h; series mostly up to 45.9 µM
# Procedure, shortened: as §3
# [2] = molecular target: Nuclear receptor subfamily 1 group I member 2 (Rattus norvegicus) (UniProt Q9R1A7); experiment: qHTS assay for small molecule activators of the rat pregnane X receptor (rPXR) signaling pathway (AID 651751; call rule not given here); settings: rPXR reporter cells, luciferase (One-Glo), 24 h
# Nuclear receptor subfamily 1 group I member 2 (Rattus norvegicus), sequence (Q9R1A7 whole entry, looked up): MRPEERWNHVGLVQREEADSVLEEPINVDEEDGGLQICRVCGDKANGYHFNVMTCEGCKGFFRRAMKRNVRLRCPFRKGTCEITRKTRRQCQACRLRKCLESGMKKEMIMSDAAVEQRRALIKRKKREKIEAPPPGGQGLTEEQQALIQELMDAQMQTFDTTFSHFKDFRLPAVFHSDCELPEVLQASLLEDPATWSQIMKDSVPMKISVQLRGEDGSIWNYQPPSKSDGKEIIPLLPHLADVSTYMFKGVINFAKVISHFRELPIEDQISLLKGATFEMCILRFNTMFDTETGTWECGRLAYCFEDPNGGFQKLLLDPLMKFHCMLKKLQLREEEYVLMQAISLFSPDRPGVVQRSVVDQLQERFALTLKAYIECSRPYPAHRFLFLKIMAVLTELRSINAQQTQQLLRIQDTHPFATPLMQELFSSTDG
# [3] = qHTS assay for small molecule activators of the human pregnane X receptor (PXR) signaling pathway (AID 720659; call rule not given here)
# [4] = at 45.9 µM (top of the series), tumour line B
# [5] = at 45.9 µM (top of the series), tumour line D
# [6] = at 46.1 µM (top of the series), tumour line C
smiles,measurement,setting,value
CC(NC(CCc1ccccc1)C(=O)O)C(=O)N1C(=O)N(C)CC1C(=O)O (configuration not stated),Potency,UISO,inactive
same,Potency,WaGa,inactive
same,Potency,C33A,inactive
same,Potency,CAOV3,inactive
same,Potency,CASKI,inactive
same,Potency,Es-2,inactive
same,Potency,HeLa,inactive
same,Potency,Hek293T,inactive
same,Potency,JEG-3,inactive
same,Potency,OV90,inactive
same,Potency,PA-1,inactive
same,Potency,Tov-21-G,inactive
same,Potency,Tov112D,inactive
Oc1ccccc1,Potency,UISO,inactive
same,Potency,WaGa,inactive
same,Potency,C33A,inactive
same,Potency,CAOV3,inactive
same,Potency,CASKI,inactive
same,Potency,Es-2,inactive
same,Potency,HeLa,inactive
same,Potency,Hek293T,inactive
same,Potency,JEG-3,inactive
same,Potency,OV90,inactive
same,Potency,PA-1,inactive
same,Potency,SKOV3,inactive
same,Potency,Tov-21-G,inactive
same,Potency,Tov112D,inactive
same,"activity, negative = cell killing",[1]; [4],8.9%
same,"activity, negative = cell killing",[1]; [5],-14.6%
same,"activity, negative = cell killing",[1]; [6],-15.8%
same,Potency,astro,inactive
same,max response,[2],-2.24% and -1.02% and -2.45%
same,outcome,[3],inactive
Cc1cc(O)c2c(O)c3c(O)cccc3cc2c1,Potency,UISO,inactive
same,Potency,WaGa,inactive
same,Potency,C33A,inactive
same,Potency,CAOV3,inactive
same,Potency,CASKI,inactive
same,Potency,Es-2,inactive
same,Potency,HeLa,inactive
same,Potency,Hek293T,inactive
same,Potency,JEG-3,inactive
same,Potency,OV90,inactive
same,Potency,PA-1,inactive
same,Potency,Tov-21-G,inactive
same,Potency,Tov112D,inactive
same,"activity, negative = cell killing",[1]; [4],-27.7%
same,Potency,[1],14.1 µM (active)
same,Potency,astro,inactive
CCCCC/C=C\C/C=C\CCCCCCCC(=O)NC(C)c1ccccc1 (configuration not stated),Potency,UISO,inactive
same,Potency,WaGa,inactive
same,Potency,C33A,inactive
same,Potency,CAOV3,inactive
same,Potency,CASKI,inactive
same,Potency,Es-2,inactive
same,Potency,HeLa,inactive
same,Potency,Hek293T,inactive
same,Potency,JEG-3,inactive
same,Potency,PA-1,inactive
same,Potency,Tov-21-G,inactive
same,Potency,Tov112D,inactive
same,"activity, negative = cell killing",[1]; [4],-3.69%
same,"activity, negative = cell killing",[1]; [5],-27.1%
same,"activity, negative = cell killing",[1]; [6],-9.18%
same,Potency,[1],11.2 µM (active)
same,Potency,astro,inactive
C[C@@H](C1=C(CCN(C)C)Cc2ccccc21)c1ccccn1,Potency,UISO,inactive
same,Potency,WaGa,inactive
same,Potency,C33A,inactive
same,Potency,CAOV3,inactive
same,Potency,CASKI,inactive
same,Potency,Es-2,inactive
same,Potency,HeLa,inactive
same,Potency,JEG-3,inactive
same,Potency,PA-1,inactive
same,Potency,SKOV3,inactive
same,Potency,Tov-21-G,inactive
same,Potency,Tov112D,inactive
same,"activity, negative = cell killing",[1]; [4],-18.9%
same,"activity, negative = cell killing",[1]; [6],-5.63%
same,Potency,[1],17.8 µM (active)
same,Potency,astro,inactive
O=C(c1ccco1)N1CCNCC1,Potency,UISO,inactive
same,Potency,WaGa,inactive
same,Potency,C33A,inactive
same,Potency,CAOV3,inactive
same,Potency,CASKI,inactive
same,Potency,Es-2,inactive
same,Potency,HeLa,inactive
same,Potency,Hek293T,inactive
same,Potency,JEG-3,inactive
same,Potency,PA-1,inactive
same,Potency,SKOV3,inactive
same,Potency,Tov-21-G,inactive
same,Potency,Tov112D,inactive
CC(C)C(C)(C)C(C)(C)C(C)(C)S,Potency,UISO,inactive
same,Potency,WaGa,inactive
same,Potency,C33A,inactive
same,Potency,CAOV3,inactive
same,Potency,CASKI,inactive
same,Potency,Es-2,inactive
same,Potency,HeLa,inactive
same,Potency,Hek293T,inactive
same,Potency,OV90,inactive
same,Potency,Tov-21-G,inactive
same,Potency,Tov112D,inactive
same,"activity, negative = cell killing","[1]; at 91.6 µM (top of the series), tumour line B",-9.39%
same,"activity, negative = cell killing","[1]; at 91.6 µM (top of the series), tumour line D",-2.43%
same,"activity, negative = cell killing","[1]; at 99.2 µM (top of the series), tumour line C",-11.4%
same,Potency,[1],28.2 µM (active)
same,Potency,astro,inactive
same,max response,[2],-1.2% and -1.45%
same,outcome,[3],inactive
CCN(CC)CCN,Potency,UISO,inactive
same,Potency,WaGa,inactive
same,Potency,C33A,inactive
same,Potency,CAOV3,inactive
same,Potency,CASKI,inactive
same,Potency,Es-2,inactive
same,Potency,HeLa,inactive
same,Potency,Hek293T,inactive
same,Potency,JEG-3,inactive
same,Potency,PA-1,inactive
same,Potency,SKOV3,inactive
same,Potency,Tov-21-G,inactive
same,Potency,Tov112D,inactive
CCC(=O)O[C@H]1[C@H](O[C@@H]2[C@@H](C)[C@H](O[C@H]3C[C@@](C)(OC)[C@@H](O)[C@H](C)O3)[C@@H](C)C(=O)O[C@H](CC)[C@@](C)(O)[C@H](O)[C@@H](C)C(=O)[C@H](C)C[C@@]2(C)O)O[C@H](C)C[C@@H]1N(C)C,Potency,UISO,inactive
same,Potency,WaGa,inactive
same,Potency,C33A,inactive
same,Potency,CAOV3,inactive
same,Potency,CASKI,inactive
same,Potency,Es-2,inactive
same,Potency,HeLa,inactive
same,Potency,JEG-3,inactive
same,Potency,OV90,inactive
same,Potency,PA-1,inactive
same,Potency,SKOV3,inactive
same,Potency,Tov-21-G,inactive
same,Potency,Tov112D,inactive
CCCCNc1ccc(C(=O)OCCN(CC)CC)cc1,Potency,UISO,inactive
same,Potency,WaGa,inactive
same,Potency,C33A,inactive
same,Potency,CAOV3,inactive
same,Potency,Es-2,inactive
same,Potency,HeLa,inactive
same,Potency,Hek293T,inactive
same,Potency,JEG-3,inactive
same,Potency,OV90,inactive
same,Potency,PA-1,inactive
same,Potency,Tov-21-G,inactive
same,Potency,Tov112D,inactive
same,Potency,astro,inactive
